# Test results as given in PubChem BioAssay AID485297 (National Center for Advancing Translational Sciences (NCATS), 2010).
# Out of some 320,000 compounds screened, about 9,100 (2.8%) were called active. About 3% were inconclusive and are not listed. Many of the other results were omitted from the sample, so actives are more common in it than they were. Unmarked numbers belong to inactive results. Calls come from the whole dose curve; as a rule, active = well fitted activation curve with a large enough effect; inconclusive = small, poorly fitted or top-dose-only effect; inactive = no such curve, though single readings can be large or run the other way.
# Experiment: qHTS Assay for Rab9 Promoter Activators; note: nearly all actives have a fitted effect of over 60% in size; for activation, negative = inhibition: % of control where 0% means no effect
# Conditions: Huh7 Rab9 promoter-luciferase reporter, luminescence, 24 h; series mostly up to 9.22 µM; activation, negative = inhibition: at the top concentration
# Summary of the method: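 Luciferase signal after 10 min detection reagent at ambient indicates Rab9 promoter upregulation; stably transfected Huh7 cells were treated 24 h with compound in DMSO at 37 °C, 5% CO2.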
# Potency is the fitted concentration of half-maximal effect.
SMILES,"activation, negative = inhibition [%]",Potency
COc1ccccc1N1CCN(C(=O)C2Cc3ccccc3CN2C(=O)c2ccco2)CC1 (centres undefined),-6.97,–
O=C(Cn1ncc(N2CCCC2)c(Br)c1=O)c1ccc(Cl)cc1,–,1410 nM (active)
CC(NC(=O)COC(=O)c1cc(=O)[nH]c2ccccc12)c1ccccc1 (centres undefined),-0.707,–
O=C(Nc1ccccc1Cl)c1ccc2nsnc2c1,–,2510 nM (active)
O=C(COC(=O)c1ccccc1Cl)NC1CCCCCCC1,-4.83,–
CCCCN(Cc1ccccc1)C(=O)C1CCN(Cc2sccc2C)CC1,-0.806,–
Cc1[nH][nH]c(=O)c1N=Nc1ccccc1,12,–
O=C(COC(=O)Cc1ccccc1F)NCCc1ccccc1,0.179,–
COc1ccc(N2C(=O)CC(Nc3ccc(F)cc3)C2=O)c([N+](=O)[O-])c1 (centres undefined),7.65,–
CC(OC(=O)c1ccccc1NCCO)C(=O)Nc1ccnn1C(C)C (centres undefined),4.57,–
O=C(Nc1ccc(S(=O)(=O)N2CCCC2)cc1Cl)C1=COCCO1,2.73,–
O=C(Nc1ccc(Cl)cc1)c1ccsn1,–,1780 nM (active)
COCCN(Cc1ccccc1)C(=O)Cc1ccc(S(=O)(=O)N2CCOCC2)s1,-1.26,–
N#C/C(=C1/CCCN1)c1ccccn1,-3.34,–
CC1=NN(C(N)=S)C(=O)C1N=Nc1cc(Cl)ccc1Cl (centres undefined),-0.446,–
CCCCc1ccc(NC(=S)NCCCN2CCOCC2)cc1,-8.13,–
COc1cccc(-n2c(SCC(=O)NC3CCS(=O)(=O)C3)nc3ccccc3c2=O)c1 (centres undefined),2.33,–
O=C(O)CCCCc1nc2ccccc2s1,-6.84,–
Cc1cc(CO)nn1-c1ccc([N+](=O)[O-])cc1,-2.25,–
O=C(Nc1ccc2c(c1)OCCO2)C1CCCN(c2ncccn2)C1 (centres undefined),–,316 nM (active)
COc1cccc(C(=O)Nc2cccnc2)c1OC,-3.29,–
C[C@@H](NC(=O)c1nc[nH]c1C(=O)N1CCN(C(=O)OC(C)(C)C)CC1)c1ccccc1,-3.53,–

SMILES,"activation, negative = inhibition [%]",Potency
COc1ccccc1N1CCN(/N=C/c2ccc(O)cc2O)CC1,–,3160 nM (active)
O=C(Nc1nnc(-c2ccco2)o1)c1ccc(S(=O)(=O)N2CCOCC2)cc1,-11.2,–
CCCCN(CC)C(=O)c1ccccc1Oc1ccccc1,-13.1,–
C(=N\n1cnnc1)/c1cccnc1,-2.02,–
COc1ccccc1OCC(=O)OCn1c(SC)nnc(C)c1=O,-2.91,–
Cc1ccccc1NC(=O)Cc1nc(COC(=O)c2ccc(C(F)(F)F)cc2)cs1,1.76,–
COc1ccc2c(c1)c(C(=O)N/N=C/c1cccs1)c(C)n2C,-6.43,–
N#Cc1c(NC(=O)CCCl)sc2c1CCCCC2,0.735,–
CN(CC(=O)NCc1ccc(Cl)cc1)S(=O)(=O)c1cccs1,0.449,–
CCN(c1ccccc1)S(=O)(=O)c1cc(C(=O)NCc2ccccn2)ccc1C,-6.3,–
CCN(C(=O)COC(=O)c1c(C)nn(-c2ccccc2)c1Cl)c1c(N)n(Cc2ccccc2)c(=O)[nH]c1=O,-1.95,–
COc1ccc(C)cc1N(C(=O)Cn1nnc(-c2ccc(C)o2)n1)C(C(=O)NC1CCCC1)c1ccncc1 (centres undefined),-0.715,–
COc1ccc(-c2cc(C(=O)NCCCN3CCCC3=O)c3ccccc3n2)cc1OC,8.83,–
O=C(NC1CCCCC1)c1ccc(-c2ccc(Cl)cc2)o1,–,2820 nM (active)
COc1ccc2cc(C3=CC(=O)C[C@H](c4ccc5c(c4)OCO5)C3)ccc2c1,-6.22,–
CC(=O)c1cccc(NC(=O)C2COc3ccccc3O2)c1 (centres undefined),0.233,–
CS(=O)(=O)N1CCN(C(=O)Cc2ccccc2)CC1,2.51,–
Cc1ccc(C(CC(=O)O)NC(=O)c2ccc(S(=O)(=O)N3CCCC3)cc2)cc1 (centres undefined),-1.46,–
N/C(=N\OC(=O)c1ccc2c(c1)OCO2)c1ccc(Br)cc1,–,3980 nM (active)
CCC(=O)Nc1sc(C(=O)Nc2ccccc2)c(C)c1C(=O)OC,–,891 nM (active)
Cc1ccccc1NC(=O)Cc1nc(COC(=O)c2cccnc2Cl)cs1,1.11,–
CCC(=O)Nc1ccc(C(=O)NNC(=O)c2ccc(Cl)cc2)cc1,-2.77,–

SMILES,"activation, negative = inhibition [%]",Potency
CC(=O)Nc1cccc(C(=O)OCC(=O)Nc2nnc(-c3ccccc3)o2)c1,-1.13,–
COc1ccc(C(=O)NC2CCN(C(=S)Nc3ccccc3)CC2)cc1,3.06,–
Cc1cccc(C(=O)O)c1[N+](=O)[O-],-4.76,–
O=S(=O)(NCc1ccc2c(c1)OCO2)c1cccc2nsnc12,1.17,–
Cc1noc(C)c1COc1ccc(C(=O)NCCOc2ccccc2)cc1,20.5,–
Cc1nc([N+](=O)[O-])cn1CC(=O)Nc1ccc(Cl)cc1,2.29,–
CCCOC(=O)Nc1ccccc1C(N)=O,5.54,–
OC(c1nc2ccccc2[nH]1)C(O)C(O)C(O)c1nc2ccccc2[nH]1 (centres undefined),11.6,–
CCN(CC)c1ccc2oc(=O)c(C)nc2c1,-3.4,–
Cc1cc2oc(C(=O)Nc3c(C)n(C)n(-c4ccccc4)c3=O)c(C)c2cc1Cl,-5.97,–
Cc1cc2nc(C)n(CCCNC(=O)Nc3ccccc3)c2cc1C,-2.07,–
CC(=O)Nc1ccc(NC(=O)CCN2C(=O)C3CC=CCC3C2=O)cc1 (centres undefined),-1.96,–
Cc1cccc(C)c1OCCN1CCOCC1,1.22,–
Nc1c(C(=O)c2cccs2)sc2nsc(SCCN3CCCCC3)c12,–,2510 nM (active)
CCOC(OCC)c1ccc(/C=C\c2nccc(N)n2)cc1,–,1780 nM (active)
Fc1ccc(COc2ccc(-c3nnco3)cc2)cc1,–,3980 nM (active)
O=C(O)C1CCCCC1C(=O)Nc1ccc(Cl)cc1 (centres undefined),-0.294,–
Cc1ccc(OCc2cc(C(=O)N(C)CCc3ccccc3)no2)cc1C,–,3980 nM (active)
Cc1ccc(C(=O)Cn2cc([N+](=O)[O-])nc2C)cc1,-6.84,–
Cc1cc(C)nc(Nc2n[nH]c(-c3ccccc3N)n2)n1,–,501 nM (active)
CN(c1ccccc1)S(=O)(=O)c1ccc(C(=O)NCCc2ccccc2)cc1,27.2,–
C1=C(CCNc2ncnc3c2cnn3-c2ccccc2)CCCC1,–,2820 nM (active)

SMILES,"activation, negative = inhibition [%]",Potency
CC(=O)O[C@H]1c2ccccc2-c2ccccc2[C@@H]1OC(C)=O,-1.15,–
Cc1ccc(NC(=O)CCN2C(=O)c3ccccc3C2=O)cc1C,6.61,–
O=C(c1ccc(N2CCOCC2)c([N+](=O)[O-])c1)N1CCN(S(=O)(=O)c2cccs2)CC1,-3.99,–
O=C(N/N=C/c1ccco1)c1ccc(C(=O)N/N=C/c2ccco2)o1,-1.12,–
COc1ccc2c(C)cc(SCC(=O)NCC3CCCO3)nc2c1 (centres undefined),-0.334,–
COC(=O)c1ccc(/C=N/N2C(C)CCCC2C)cc1 (centres undefined),–,2240 nM (active)
COc1cc(OC)c(NS(=O)(=O)c2cn(C)cn2)cc1Cl,-0.424,–
O=C(CN1C(=O)c2ccccc2S1(=O)=O)N1CCc2ccccc21,-38.7,–
CCOc1cccc2cc(C(=O)OCC(=O)Nc3c(C)cccc3CC)c(=O)oc12,-0.156,–
CCOC(=O)c1sc(=NC(=O)/C=C/c2cccs2)n(C)c1C,–,2820 nM (active)
CCNc1nc(-c2cc3ccccc3o2)cs1,–,1260 nM (active)
Cc1ccc(OCC(=O)Nc2nnc(-c3ccco3)s2)cc1,0.409,–
CC(Sc1nnc(C2CC2)n1C1CC1)C(=O)Nc1ccc(C(N)=O)cc1 (centres undefined),-0.304,–
O=C(COC(=O)c1cccc(Cl)c1)NC1CCCCCCC1,0.046,–
Cc1noc(C)c1CCC(=O)N1CCCC(CO)(Cc2ccccc2)C1 (centres undefined),–,3550 nM (active)
CC[C@H](C)C(=O)N[C@H]1CCCN1C(=O)/C=C/c1ccccc1,-2.26,–
O=C(COC(=O)Cc1ccc(Br)cc1)Nc1ccc(N2CCOCC2)cc1,-3.87,–
CCCc1nc2ccccc2c(=O)n1NC(=O)c1c(O)c2ccccc2[nH]c1=O,-0.479,–
O=C(COC(=O)c1ccc(Oc2ccccc2)cc1)Nc1nnc(-c2ccccc2)o1,-3.52,–
Cc1ccc(C)c(NC(=O)COC(=O)CSc2ccccc2)c1,0.508,–
CCC(C)N(C)C1CCN(C(=S)Nc2ccc(OC)cc2)CC1 (centres undefined),0.502,–
Cc1cc(C)nc(Nc2cc([N+](=O)[O-])ccc2C)n1,-11.1,–

SMILES,"activation, negative = inhibition [%]",Potency
COc1ccccc1OCCOc1ccc(/C=N/n2cnnc2)cc1,3.87,–
O=C(CSc1nc2ccccc2[nH]1)c1cccs1,–,2000 nM (active)
O=C1c2cccc3c([N+](=O)[O-])ccc(c23)C(=O)N1CC1CCCO1 (centres undefined),-27.7,–
Cc1cccc(-n2ncc(Cl)c(Cl)c2=O)c1,-53.7,–
O=C(OCC(=O)N1CCCC1)c1ccc(Cl)nc1,-0.804,–
COc1ccc(NC(=O)c2ccc(OC)cc2)cc1,–,1410 nM (active)
Cc1ccc(/C=C/C(=O)OCC(=O)NCc2ccc(Cl)cc2)o1,-9.12,–
C[C@@H]1NC(=O)[C@@]2(C)[C@@H](c3ccccc3)[C@H]3COc4ccccc4[C@@H]3N2C1=O,6.2,–
CCOc1ccc(/C(O)=C2\C(=O)C(=O)N(c3ccc(OC)cc3)C2c2ccccc2[N+](=O)[O-])cc1 (centres undefined),–,398 nM (active)
O=[N+]([O-])c1cc(Br)c(O)c(/C=N/Nc2nc3ccccc3s2)c1,-8.89,–
O=C(CSc1nc2ccc([N+](=O)[O-])cc2[nH]1)c1ccc(Cl)cc1,7.31,–
CCc1cccc(C)c1NC(=O)COC(=O)CC1CCCC1,0.691,–
S=C(NNC(=S)NC1CC2CCC1C2)NC1CC2C=CC1C2 (centres undefined),-0.185,–
O=C(CCNC(=O)c1ccc(Br)cc1)NCCCc1ccccc1,-0.377,–
O=C(C1Cc2ccccc2CN1C(=O)c1ccco1)N1CCN(c2ccccc2)CC1 (centres undefined),-0.202,–
O=C(Nc1cccc(-n2cnnn2)c1)c1cccnc1,-7.65,–
O=C(OCc1ccc([N+](=O)[O-])cc1)c1ccccn1,-1.27,–
CCN(CC(=O)Nc1c(F)cccc1F)C(=O)c1cnc(C)cn1,0.956,–
Clc1ccc(Nc2nc(-c3cccs3)cs2)nc1,–,3160 nM (active)
O=c1c2ccccc2c(-c2ccc(F)cc2)nn1-c1ccc(C(F)(F)F)cc1,0.147,–
COc1ccc(N2CCN(C(=O)c3ccc4c(Cl)c5c(nc4c3)CCCC5)CC2)cc1,0.948,–
